According to PubChem BioAssay (NCATS):
Records with an inconclusive call do not appear. Where a call stands in place of a potency, no number is given. The source made the active and inactive calls. Calls come from the whole dose curve; as a rule, active = well fitted inhibition curve with a large enough effect; inconclusive = small, poorly fitted or top-dose-only effect; inactive = no such curve, though single readings can be large or run the other way.

The compounds below were run against Retinaldehyde dehydrogenase 3 (Homo sapiens) (UniProt P47895) (assay: qHTS for Inhibitors of the Aldehyde Dehydrogenase Family (ALDH1A3) Primary screen (AID 2061315)). Conditions: ALDH inhibition qHTS; series mostly up to 56 µM.

| Compound | Potency | activity change, negative = inhibition |
| --- | --- | --- |
| COc1cc(OC)cc(C(=O)Nc2ccc(Cl)c(-c3nc4ccc(N(C)C)cc4[nH]3)c2)c1 | inactive |  |
| C[C@@H]1O[C@@H](O[C@H]2[C@H](O)[C@@H](O)[C@H](OC[C@H]3O[C@@H](OC(=O)[C@]45CCC(C)(C)C[C@H]4C4=CCC6[C@@]7(C)CC[C@H](O[C@@H]8OC[C@H](O)[C@H](O[C@@H]9O[C@H](CO)[C@@H](O)[C@H](O)[C@H]9O)[C@H]8O)[C@@](C)(CO)C7CC[C@@]6(C)[C@]4(C)CC5)[C@H](O)[C@@H](O)[C@@H]3O)O[C@@H]2CO)[C@H](O)[C@H](O)[C@H]1O (stereo not given in full) |  | 14.6% [at 11.2 µM] (inactive) |
| Cc1ccc(S(=O)(=O)N2CCC[C@H]2c2ccc(F)cc2)cc1 | inactive |  |
| CN(C)C/C=C/C(=O)Nc1cc2c(Nc3ccc(F)c(Cl)c3)ncnc2cc1OC1CCOC1 (stereo not given) | inactive |  |
| O=C(O)/C=C/c1ccc2occc2c1O[C@@H]1O[C@H](CO)[C@@H](O)[C@H](O)[C@H]1O | inactive |  |
| O=C(Nc1cc(C(F)(F)F)ccc1N1CCCCC1)c1ccncc1 | inactive |  |
| OCCc1ccc(O[C@@H]2O[C@H](CO)[C@@H](O)[C@H](O)[C@H]2O)cc1 | inactive |  |
| O=C(/C=C/c1ccc(O)cc1)OCC1OC(O)C(OC2OC(CO)C(O)C(O)C2O)C(O)C1O (stereo not given) | inactive |  |
| CC(=O)OC1CC2(C)C3=CCC4(C)C5C(O)C(O)C(C(C)C)C5(C)CCC4(C)C3CCC2C(C)(C)C1OC1OC(CO)C(O)C(O)C1O (stereo not given) | inactive |  |
| CC1(C)CC[C@]2(C(=O)O[C@@H]3O[C@H](CO)[C@@H](O)[C@H](O)[C@H]3O)CC[C@]3(C)C(=CCC4[C@@]5(C)CC[C@H](O[C@@H]6O[C@H](C(=O)O)[C@@H](O[C@@H]7O[C@H](CO)[C@@H](O)[C@H](O)[C@H]7O)[C@H](O)[C@H]6O[C@@H]6O[C@H](CO)[C@@H](O)[C@H](O)[C@H]6O)C(C)(C)C5CC[C@]43C)C2C1 (stereo not given in full) | inactive |  |
| C=C(C)[C@@H]1CC[C@]2(C)CC[C@]3(C)[C@H](CC[C@@H]4[C@@]5(C)CC[C@@H](O)C(C)(C)[C@@H]5CC[C@]43C)[C@@H]12 | inactive |  |
| C=C1C[C@]23C[C@H]1CC[C@H]2[C@@]12CC[C@H](O)[C@@](C)(C(=O)O1)[C@H]2[C@@H]3C(=O)O | inactive |  |
| O=C(OCCOCCO)c1ccccc1Nc1cccc(C(F)(F)F)c1 | inactive |  |
| COC1=CC(=O)O[C@@H](CCc2ccccc2)[C@@H]1O | inactive |  |
| COC(=O)/C=C/C=C/C(=O)OC1C=C2COC(=O)C2(O)C2(C)CCCC(C)(C)C12 (stereo not given) | inactive |  |
| COc1cc(C(=O)OC(COCCC(C)C)CN2CCOCC2)cc(OC)c1OC (stereo not given) | inactive |  |
| CC(=O)NC(CCC(=O)O)C(=O)NCCc1ccc(O)cc1 (stereo not given) | inactive |  |
| C=C1CC2[C@@]3(C)C=CC(=O)C(C)(C)C3=C(O)C(=O)[C@@]2(C)C2(C(=O)OC)C(=O)C(C)OC(=O)[C@@]12C (stereo not given in full) | inactive |  |
| COCC1OC(OC(C)(C)C2CCC3(C)C=C(C4CCC5C4(C)CC(O)C4OC(C(C)(C)OC6OC(CO)C(O)C(O)C6NC(C)=O)CCC45C)CCC3O2)C(NC(C)=O)C(O)C1O (stereo not given) | inactive |  |
| CC1=CCC(C(C)(C)O[C@@H]2O[C@H](CO[C@@H]3O[C@@H](C)[C@H](O)[C@@H](O)[C@H]3O)[C@@H](O)[C@H](O)[C@H]2O)CC1 (stereo not given in full) | inactive |  |

| Compound | Potency | activity change, negative = inhibition |
| --- | --- | --- |
| OC[C@H]1O[C@H](O[C@]2(CCl)O[C@H](CCl)[C@@H](O)[C@@H]2O)[C@H](O)[C@@H](O)[C@H]1Cl | inactive |  |
| COc1ccc2nccc(C(=O)CC[C@@H]3CCN(CC#Cc4cc(F)cc(F)c4F)C[C@@H]3C(=O)O)c2c1 | inactive |  |
| Cc1cc(N2CCN(C(=O)Oc3ccc(-c4ccccc4)cn3)CC2)c2ccccc2n1 | inactive |  |
| CC(C)C(=O)O[C@@H]1[C@@H](O)[C@@H](O[C@H]2O[C@H](CO)[C@@H](O)[C@H](O)[C@H]2O)O[C@H](CO)[C@H]1O | inactive |  |
| CCC/C=C/C(=O)O[C@H]1CC(C)(C)CC2[C@]13[C@H](O)O[C@@]21CCC2[C@@]4(C)CC[C@H](O[C@@H]5O[C@H](C(=O)O)[C@@H](O)[C@H](O[C@@H]6O[C@H](CO)[C@H](O)[C@H](O)[C@H]6O[C@@H]6O[C@@H](C)[C@H](O)[C@@H](O)[C@H]6O[C@@H]6OC[C@](O)(CO)[C@H]6O)[C@H]5O[C@@H]5O[C@H](CO)[C@H](O)[C@H](O)[C@H]5O)C(C)(C)C4CC[C@@]2(C)[C@]1(C)C[C@H]3OC(C)=O (stereo not given in full) |  | 13.9% [at 11.2 µM] (inactive) |
| Nc1nc(-n2cc(C(=O)O)c(=O)c3cc(F)c(N4CC(O)C4)c(Cl)c32)c(F)cc1F | inactive |  |
| C=C1CC[C@@H]2C(C)(C)CCC[C@@]2(C)[C@@H]1CC/C(=C/C(=O)OC)COC(C)=O | inactive |  |
| CC(C(=O)Nc1cc(C#N)ccc1CCCC(=O)O)c1ccc(F)c2ccccc12 (stereo not given) | inactive |  |
| COC(=O)C[C@@H]1C(C(=O)O)=CO[C@@H](O[C@@H]2O[C@H](CO)[C@@H](O)[C@H](O)[C@H]2O)/C1=C\COC(=O)/C=C\c1ccccc1 | inactive |  |
| C=CC1(C)CC(O)C(C(=C)C(=O)OC)C(O)C1C(=C)CO (stereo not given) | inactive |  |
| Cc1ccc2c(n1)Oc1ccc(C(C)C(=O)OCC(=O)N(C)C)cc1C2 (stereo not given) | inactive |  |
| CCOC(=O)c1cc(C#N)c(N2CCC(C(=O)NS(=O)(=O)Cc3ccccc3)CC2)nc1C | inactive |  |
| O=C(CSc1nc2ccccc2c(=O)n1-c1ccccc1)Nc1ccc2c(c1)CCC2 | inactive |  |
| OC[C@@]1(O)CO[C@H](OC[C@H]2O[C@@H](OC(CCCCc3ccc(O)cc3)CCc3ccc(O)cc3)[C@H](O)[C@@H](O)[C@@H]2O)[C@@H]1O (stereo not given in full) | inactive |  |
| CC(C(=O)O)C1CCC2(C)C3C(=O)C=C4C(CCC(=O)C4(C)C)C3(C)CCC12C (stereo not given) | inactive |  |
| COC1CC(O[C@H]2CC[C@@]3(C)C(CCC4C3[C@H](OC(C)=O)[C@@H](OC(=O)/C=C/c3ccccc3)[C@]3(C)C(C(C)=O)CC[C@]43O)C2)OC(C)C1OC1CC(OC)C(OC2CC(OC)C(OC3OC(C)C(OC4OC(CO)C(O)C(O)C4O)C(OC)C3O)C(C)O2)C(C)O1 (stereo not given in full) |  | 5.71% [at 11.2 µM] (inactive) |
| CC1(C)CC2=C3C=CC4C5(C)CCC(O)C(C)(C)C5CCC4(C)C3(C)CCC2(C)C(O)C1 (stereo not given) | inactive |  |
| COC1C=C(C)C(O)(CO)C2(C)CCCC(C)(C)C12 (stereo not given) | inactive |  |
| C[C@@H]1CCC2C(C)(C)[C@H](O)CC[C@]2(C)[C@@]12Cc1c(O)cc3c(c1O2)CNC3=O (stereo not given in full) | inactive |  |
| O=C(O[C@@H]1O[C@H](CO)[C@@H](O)[C@H](O)[C@H]1O)c1c(O)cc(O)cc1/C=C/c1ccccc1 | inactive |  |
